In the library only some 6.7% were active in any assay of this set; here they are far more common.
T cruzi growth-1: T. cruzi intracellular proliferation inhibitors, primary screen, cell-based, beta-gal Tulahuen parasites, NIH3T3 host, luminescence | inhibition, % at 8.34 µM | actives 5.9% (n = 77,000) | T. cruzi beta-gal in NIH3T3, GalScreen luminescence, 90 h;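 active means mean inhibition above about 93%, with at least 55% of replicates each passing it, limit read from the data, passing the limit was not always enough; inconclusive means only one of those two conditions holds; inactive means neither condition holds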
C diff growth: C. difficile growth inhibitors, primary screen, HTS. Clostridium difficile clinical isolate growth, OD600, 24 h; active compounds read low. actives 0.25% (n = 86,000). growth activity, negative = inhibition, % at 16 µg/mL (by protocol);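 active means mean growth activity at or below -80% and every replicate also at or below -80%; inconclusive means mean at or below -80% but some replicate above -80%; inactive means mean growth activity above -80%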;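 further: 0% = DMSO wells and -100% = levofloxacin 16 µg/mL wells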
Pf Dd2 inh: P. falciparum Dd2 growth inhibitors, primary screen, SYBR Green fluorescence, single dose replicates; 72 h; active compounds read low; AID 1159554, 2015; activity change, % at 10 µM; actives 2.3% (n = 94,000); in the data active means activity change below about -80%; inconclusive means no clear call, values can overlap the other calls
T cruzi growth-2: T. cruzi intracellular proliferation inhibitors, confirmation, cell-based, NIH3T3 host, beta-gal parasite, luminescence, cherry-pick. T. cruzi beta-gal in NIH3T3, GalScreen luminescence, 90 h. AID 651739, 2012. inhibition, % at 8.35 µM. shares compounds with T cruzi growth-1. actives 72% (n = 5,600);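 active means mean replicate inhibition above about 95% and at least 55% of replicates individually reaching it, limit read from the data; inconclusive means only one of the two criteria is met; inactive means neither criterion is met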
T cruzi growth-3: inhibitors of intracellular T. cruzi replication, confirmation, NIH3T3 host cells, beta-gal parasites, cherry-pick, set 2. shares compounds with T cruzi growth-1. T. cruzi beta-gal in NIH3T3, GalScreen luminescence, 90 h. inhibition, % at 2.09 µM. actives 21% (n = 5,600);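 active means mean inhibition above about 95%, with at least 55% of replicates also reaching it, limit read from the data; inconclusive means meets just one of the two conditions; inactive means meets neither condition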;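 further: plate controls were neutral control median for no effect and positive control median for full effect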
3T3 cytotox: cytotoxicity in mouse NIH/3T3 fibroblasts, confirmation, cytotoxicity control for T. cruzi proliferation inhibitor project, cell-based, cherry-pick, single point. shares compounds with T cruzi growth-1. actives 14% (n = 5,600). NIH/3T3 viability, CellTiter-Glo ATP luminescence, 90 h. AID 651742, 2012. cytotoxicity (signal decrease), % at 8.35 µM;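 active means mean signal decrease across replicates above about 35% based on untreated-well scatter, with enough replicates individually passing, limit read from the data; inconclusive means no rule stated though some were filed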;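 further: 0% = median of neutral control wells and 100% = median of positive control wells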
3T3 cytotox 2: NIH/3T3 fibroblast cytotoxicity, confirmation, cytotoxicity control, cell-based, cherry-pick, single point, set 2; shares compounds with T cruzi growth-1; NIH/3T3 viability, CellTiter-Glo ATP luminescence, 90 h; inhibition, % at 24.9 µM; actives 56% (n = 5,600);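 active means mean loss of cell viability signal at or above a set limit, and enough replicates individually reaching it; inconclusive means meets only the mean limit or only the replicate share; inactive means meets neither condition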;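 further: 0% = median of neutral control wells and 100% = median of positive control wells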
* hit, by the source's call; ! = not active in a repeat.

Screening C[C@@H]1CN([C@@H](C)CO)S(=O)(=O)c2ccc(-c3cccc(C#N)c3)cc2O[C@@H]1CN(C)C(=O)c1ccc(F)cc1 returned T cruzi growth-1 109*!, C diff growth -2, Pf Dd2 inh -15, T cruzi growth-2 97*, T cruzi growth-3 91, 3T3 cytotox inconclusive and 3T3 cytotox 2 73*.
For OC[C@@H]1[C@@H](c2ccc(-c3ccccc3)cc2)[C@H]2CN(Cc3cncnc3)CCCCN12 the results were T cruzi growth-1 26, C diff growth 2 and Pf Dd2 inh -15.
For O=S(=O)(Cc1ccccc1)N1CCCCN2[C@H](CO)[C@@H](c3ccc(C#Cc4ccccc4)cc3)[C@@H]2C1 the results were T cruzi growth-1 92, C diff growth 17 and Pf Dd2 inh -29.
CCC(=O)N1CC[C@H]2[C@@H]1c1cc(-c3ccc(F)cc3)ccc1N(C)[C@H]2CO was read as T cruzi growth-1 inconclusive, C diff growth 2, Pf Dd2 inh -75, T cruzi growth-2 108*, T cruzi growth-3 71, 3T3 cytotox -8 and 3T3 cytotox 2 21.
C[C@@H]1CN([C@H](C)CO)C(=O)c2cc(NC(=O)Nc3cccc4ccccc34)ccc2O[C@H]1CN(C)Cc1ccc(Oc2ccccc2)cc1 was read as T cruzi growth-1 112*, C diff growth 7, Pf Dd2 inh -53, T cruzi growth-2 107*, T cruzi growth-3 94, 3T3 cytotox 27 and 3T3 cytotox 2 16.
O=C(Nc1cc(F)ccc1F)N1C[C@@H]2[C@H](c3ccccc31)[C@H](CO)N2C(=O)c1ccccc1 was read as T cruzi growth-1 -3, C diff growth 1 and Pf Dd2 inh -5.
Screening CC=Cc1ccc2n(c1=O)C[C@H]1[C@H](CO)[C@@H](C(=O)NCCN3CCCC3)N(C(=O)NCCC)[C@@H]21 (mixture of isomers) returned T cruzi growth-1 44, C diff growth 3 and Pf Dd2 inh -2.
C[C@@H]1CN([C@@H](C)CO)C(=O)c2c(c3ccccc3n2C)-c2ccccc2CO[C@@H]1CN(C)S(=O)(=O)c1cccc(F)c1 was read as T cruzi growth-1 53, C diff growth 3 and Pf Dd2 inh -70.
Screening C[C@@H]1CN([C@@H](C)CO)C(=O)Cc2cc(NC(=O)Nc3ccc(C(F)(F)F)cc3)ccc2O[C@H]1CN(C)C returned C diff growth 2 and Pf Dd2 inh 6.
Screening CCCNC(=O)N1[C@@H]2CN(C(=O)Nc3ccc(F)cc3)c3ccccc3[C@@H]2[C@@H]1CO returned T cruzi growth-1 33, C diff growth -4 and Pf Dd2 inh -30.
`Cc1noc(C)c1S(=O)(=O)Nc1ccc2c(c1)C(=O)N([C@@H](C)CO)C[C@H](C)[C@H](CN(C)Cc1ccc(C(F)(F)F)cc1)OCCCC[C@H](C)O2` gave T cruzi growth-1 100*, Pf Dd2 inh -43, T cruzi growth-2 96*, T cruzi growth-3 67, 3T3 cytotox 15 and 3T3 cytotox 2 105*.
Screening C[C@@H]1CCCCO[C@@H](CN(C)Cc2ccc(C(=O)O)cc2)[C@H](C)CN([C@H](C)CO)C(=O)c2cc(NC(=O)CCCN(C)C)ccc2O1 returned T cruzi growth-1 -96, C diff growth 5 and Pf Dd2 inh 11.
For C[C@H](CO)N1C[C@H](C)[C@H](CN(C)S(=O)(=O)c2cn(C)cn2)Oc2cc(C#Cc3ccc(F)cc3)ccc2S1(=O)=O the results were T cruzi growth-1 117, C diff growth 3 and Pf Dd2 inh -57.
Screening C[C@@H]1CCCCO[C@@H](CN(C)Cc2ccc(C(F)(F)F)cc2)[C@H](C)CN([C@H](C)CO)C(=O)c2cc(NC(=O)Nc3ccc(F)cc3)ccc2O1 returned T cruzi growth-1 110*, Pf Dd2 inh 9, T cruzi growth-2 92, T cruzi growth-3 108*, 3T3 cytotox 10 and 3T3 cytotox 2 57*.
`COc1ccc(S(=O)(=O)N(C)C[C@@H]2Oc3c(NC(=O)CCCCCC(=O)Nc4ccccc4N)cccc3C(=O)N([C@@H](C)CO)C[C@@H]2C)cc1` gave C diff growth 1 and Pf Dd2 inh -67.
`O=C(Nc1ccc(F)cc1)Nc1ccc2c(c1)[C@@H]1C[C@@H](CC(=O)N3CCCCC3)O[C@H](CO)[C@@H]1O2` gave T cruzi growth-1 73, C diff growth 2 and Pf Dd2 inh -10.
COCC(=O)N1CC2(C1)CN(Cc1cccc(Cl)c1)[C@H](CO)c1[nH]c3cc(OC)ccc3c12 was read as C diff growth -1 and Pf Dd2 inh -57.
For CCCc1cn(CC[C@@H]2CC[C@@H](NC(=O)Cc3cccnc3)[C@@H](CO)O2)nn1 the results were T cruzi growth-1 -37, C diff growth -8 and Pf Dd2 inh 8.
For O=C(Nc1ccccc1F)N1CCCCN2[C@H](CO)[C@@H](c3ccc(/C=C/c4ccccc4)cc3)[C@H]2C1 the results were T cruzi growth-1 104*, C diff growth 13, Pf Dd2 inh -33, T cruzi growth-2 97*, T cruzi growth-3 61, 3T3 cytotox 59* and 3T3 cytotox 2 105*.
`CO[C@@H]1CN(C)C(=O)c2ccc(NS(=O)(=O)c3ccc(C)cc3)cc2OC[C@@H](C)N(Cc2nccs2)C[C@@H]1C` gave T cruzi growth-1 45 and Pf Dd2 inh -7.
COCC#Cc1ccc([C@@H]2[C@H](CO)N3CCCCN(Cc4cccnc4)C[C@@H]23)cc1 was read as T cruzi growth-1 10, C diff growth 0 and Pf Dd2 inh -9.
For COc1ccc(NC(=O)N2CCCCN3[C@H](CO)[C@@H](c4ccc(C#CCC(C)C)cc4)[C@@H]3C2)cc1 the results were T cruzi growth-1 105*, C diff growth -2, Pf Dd2 inh -69, T cruzi growth-2 106*, T cruzi growth-3 56, 3T3 cytotox 39* and 3T3 cytotox 2 104*.
CC(C)(C)[S@](=O)N1Cc2cc(C(=O)NCCc3ccncc3)nc(-c3cccc(-c4ccncc4)c3)c2[C@@H]1CCO was read as T cruzi growth-1 -47 and Pf Dd2 inh -33.
